Reference: PMC7862700, “An all-to-all approach to the identification of sequence-specific readers for epigenetic DNA modifications on cytosine”

Assays:
Test in all cases: DAPPL (digital affinity profiling via proximity ligation, sequencing); 10 mM Tris-HCl pH 7.5, 50 mM NaCl, 1 mM DTT, 4% glycerol, room temperature, 30 min; GST-TFs on glutathione beads, 16-mer random dsDNA library, 0.1% formaldehyde crosslink after washing; high values mean tight binding
FEV = biological target: T1, FEV (Homo sapiens, UniProt Q99581 1-238); details: protein: recombinant; tags: N-terminal GST; dsDNA, one strand shown
T1 sequence: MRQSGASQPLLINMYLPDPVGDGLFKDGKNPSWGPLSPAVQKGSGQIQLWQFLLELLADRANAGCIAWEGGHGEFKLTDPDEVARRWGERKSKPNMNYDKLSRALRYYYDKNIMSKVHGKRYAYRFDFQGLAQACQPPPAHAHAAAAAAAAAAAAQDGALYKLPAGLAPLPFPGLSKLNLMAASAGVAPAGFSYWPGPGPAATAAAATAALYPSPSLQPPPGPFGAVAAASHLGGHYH
Procedure, shortened: (§1)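 In yeast, human transcription factors were expressed with a GST fusion, then pulled down on glutathione beads and given DNA barcodes. Pooled with a tag-only sample, they were exposed to 200 nmole of a 16-mer random double-stranded DNA library (Tris/NaCl/DTT/glycerol buffer, room temperature, 30 min), washed, crosslinked with 0.1% formaldehyde, proximity-ligated using BsaI/T4 ligase for 1 h at 37 °C, PCR-amplified and read on an Illumina NextSeq500. Each hexamer's frequency of reads for a factor, divided by the matching frequency for the tag-only sample, gives the binding signal.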

ETV5 = ETV5 (Homo sapiens, UniProt P41161 1-510); details: protein: recombinant; tags: N-terminal GST; dsDNA, one strand shown
Procedure, shortened: as §1

HSF1 = HSF1 (Homo sapiens, UniProt Q00613 1-529); details: protein: recombinant; tags: N-terminal GST; chain copies: 3; dsDNA, one strand shown
Procedure, shortened: as §1

SPIC = biological target: T2, SPIC (Homo sapiens, UniProt Q8N5J4 1-248); details: protein: recombinant; tags: N-terminal GST; dsDNA, one strand shown
T2 sequence: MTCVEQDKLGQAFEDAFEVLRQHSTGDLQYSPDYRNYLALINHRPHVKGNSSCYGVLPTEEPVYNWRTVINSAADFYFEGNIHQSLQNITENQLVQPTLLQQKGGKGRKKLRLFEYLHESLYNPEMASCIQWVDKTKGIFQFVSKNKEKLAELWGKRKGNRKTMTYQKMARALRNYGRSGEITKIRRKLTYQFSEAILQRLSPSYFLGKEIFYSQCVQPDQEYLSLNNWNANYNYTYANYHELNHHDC
Procedure, shortened: as §1

ELF4 = ELF4 (Homo sapiens, UniProt Q99607 1-663); details: protein: recombinant; tags: N-terminal GST; dsDNA, one strand shown
Procedure, shortened: as §1

ELK4 = biological target: T3, ELK4 (Homo sapiens, UniProt P28324-2 1-405); details: protein: recombinant; tags: N-terminal GST; dsDNA, one strand shown
T3 sequence: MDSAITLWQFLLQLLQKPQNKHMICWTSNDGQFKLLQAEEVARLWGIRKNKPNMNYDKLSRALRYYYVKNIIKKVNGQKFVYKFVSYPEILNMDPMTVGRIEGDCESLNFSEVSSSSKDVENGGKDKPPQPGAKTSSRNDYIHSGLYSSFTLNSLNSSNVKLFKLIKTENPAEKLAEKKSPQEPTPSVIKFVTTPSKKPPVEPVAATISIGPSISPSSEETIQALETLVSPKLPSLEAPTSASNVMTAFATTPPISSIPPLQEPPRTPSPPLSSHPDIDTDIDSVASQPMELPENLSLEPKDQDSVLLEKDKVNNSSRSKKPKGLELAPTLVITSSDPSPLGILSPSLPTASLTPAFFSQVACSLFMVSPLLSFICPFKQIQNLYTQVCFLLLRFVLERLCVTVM
Procedure, shortened: as §1

ETV2 = biological target: T4, ETV2 (Homo sapiens, UniProt O00321 1-342); details: protein: recombinant; tags: N-terminal GST; dsDNA, one strand shown
T4 sequence: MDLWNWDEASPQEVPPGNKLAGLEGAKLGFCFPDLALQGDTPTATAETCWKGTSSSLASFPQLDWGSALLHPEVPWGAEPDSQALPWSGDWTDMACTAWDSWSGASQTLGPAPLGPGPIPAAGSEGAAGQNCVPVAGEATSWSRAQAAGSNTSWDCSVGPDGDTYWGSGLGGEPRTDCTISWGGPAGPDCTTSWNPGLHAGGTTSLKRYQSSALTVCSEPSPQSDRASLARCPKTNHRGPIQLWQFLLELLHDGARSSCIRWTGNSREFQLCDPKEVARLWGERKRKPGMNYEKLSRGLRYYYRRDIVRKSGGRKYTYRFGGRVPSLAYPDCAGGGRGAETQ
Procedure, shortened: as §1

ELF3 = biological target: T5, ELF3 (Homo sapiens, UniProt P78545 1-371); details: protein: recombinant; tags: N-terminal GST; dsDNA, one strand shown
T5 sequence: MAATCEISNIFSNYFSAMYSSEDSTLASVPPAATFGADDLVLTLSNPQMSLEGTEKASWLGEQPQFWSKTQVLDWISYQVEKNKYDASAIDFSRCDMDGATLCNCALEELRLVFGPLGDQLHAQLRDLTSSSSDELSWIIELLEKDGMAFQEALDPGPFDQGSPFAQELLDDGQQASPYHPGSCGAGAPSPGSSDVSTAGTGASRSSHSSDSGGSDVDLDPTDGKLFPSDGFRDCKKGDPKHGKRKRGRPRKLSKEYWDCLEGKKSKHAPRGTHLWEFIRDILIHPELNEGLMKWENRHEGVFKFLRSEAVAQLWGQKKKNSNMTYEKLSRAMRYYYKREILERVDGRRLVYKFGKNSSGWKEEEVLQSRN
Procedure, shortened: as §1

CRX = CRX (Homo sapiens, UniProt O43186 1-299); details: protein: recombinant; tags: N-terminal GST; dsDNA, one strand shown
Procedure, shortened: as §1

ETV1 = ETV1 (Homo sapiens, UniProt P50549 1-477); details: protein: recombinant; tags: N-terminal GST; dsDNA, one strand shown
Procedure, shortened: as §1

ERF = biological target: T6, ERF (Homo sapiens, UniProt P50548 1-548); details: protein: recombinant; tags: N-terminal GST; dsDNA, one strand shown
T6 sequence: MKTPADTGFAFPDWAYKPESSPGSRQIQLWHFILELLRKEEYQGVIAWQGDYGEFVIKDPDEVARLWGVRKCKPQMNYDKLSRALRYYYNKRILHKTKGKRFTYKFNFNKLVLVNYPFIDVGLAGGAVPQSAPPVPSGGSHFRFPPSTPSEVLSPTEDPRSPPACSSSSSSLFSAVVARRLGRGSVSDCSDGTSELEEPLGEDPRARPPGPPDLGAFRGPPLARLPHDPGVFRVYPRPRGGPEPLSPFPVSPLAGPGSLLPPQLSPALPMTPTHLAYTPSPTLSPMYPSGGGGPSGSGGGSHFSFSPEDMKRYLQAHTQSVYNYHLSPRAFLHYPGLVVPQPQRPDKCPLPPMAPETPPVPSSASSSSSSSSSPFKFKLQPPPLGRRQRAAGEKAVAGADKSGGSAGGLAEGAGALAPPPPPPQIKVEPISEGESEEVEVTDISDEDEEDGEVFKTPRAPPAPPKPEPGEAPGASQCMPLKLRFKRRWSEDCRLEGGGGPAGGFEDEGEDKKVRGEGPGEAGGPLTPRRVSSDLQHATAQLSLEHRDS
Procedure, shortened: as §1

ETV3L = biological target: T7, ETV3L (Homo sapiens, UniProt Q6ZN32 1-361); details: protein: recombinant; tags: N-terminal GST; dsDNA, one strand shown
T7 sequence: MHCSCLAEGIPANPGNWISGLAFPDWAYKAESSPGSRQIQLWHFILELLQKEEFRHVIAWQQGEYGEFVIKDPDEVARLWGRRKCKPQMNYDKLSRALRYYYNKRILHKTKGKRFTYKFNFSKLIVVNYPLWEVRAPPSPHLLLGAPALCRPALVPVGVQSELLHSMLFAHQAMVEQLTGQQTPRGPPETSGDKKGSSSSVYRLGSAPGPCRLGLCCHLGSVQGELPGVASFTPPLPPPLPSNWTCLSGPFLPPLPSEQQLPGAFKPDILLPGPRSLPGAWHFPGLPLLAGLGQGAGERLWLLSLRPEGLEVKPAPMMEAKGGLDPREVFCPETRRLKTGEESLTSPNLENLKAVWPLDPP
Procedure, shortened: as §1

ETS2 = biological target: T8, ETS2 (Homo sapiens, UniProt P15036 1-469); details: protein: recombinant; tags: N-terminal GST; dsDNA, one strand shown
T8 sequence: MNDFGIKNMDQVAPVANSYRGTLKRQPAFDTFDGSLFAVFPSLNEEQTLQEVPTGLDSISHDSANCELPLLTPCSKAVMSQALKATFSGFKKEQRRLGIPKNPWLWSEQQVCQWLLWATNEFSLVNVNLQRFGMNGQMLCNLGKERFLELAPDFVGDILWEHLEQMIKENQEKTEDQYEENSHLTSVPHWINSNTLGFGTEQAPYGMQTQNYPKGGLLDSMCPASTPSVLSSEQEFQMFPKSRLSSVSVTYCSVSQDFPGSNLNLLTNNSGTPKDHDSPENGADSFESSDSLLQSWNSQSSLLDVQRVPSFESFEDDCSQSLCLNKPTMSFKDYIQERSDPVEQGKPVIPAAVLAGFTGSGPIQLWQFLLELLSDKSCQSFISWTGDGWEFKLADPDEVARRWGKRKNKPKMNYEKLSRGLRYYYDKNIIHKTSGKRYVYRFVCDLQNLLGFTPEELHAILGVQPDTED
Procedure, shortened: as §1

SPDEF = biological target: T9, SPDEF (Homo sapiens, UniProt O95238 1-335); details: protein: recombinant; tags: N-terminal GST; dsDNA, one strand shown
T9 sequence: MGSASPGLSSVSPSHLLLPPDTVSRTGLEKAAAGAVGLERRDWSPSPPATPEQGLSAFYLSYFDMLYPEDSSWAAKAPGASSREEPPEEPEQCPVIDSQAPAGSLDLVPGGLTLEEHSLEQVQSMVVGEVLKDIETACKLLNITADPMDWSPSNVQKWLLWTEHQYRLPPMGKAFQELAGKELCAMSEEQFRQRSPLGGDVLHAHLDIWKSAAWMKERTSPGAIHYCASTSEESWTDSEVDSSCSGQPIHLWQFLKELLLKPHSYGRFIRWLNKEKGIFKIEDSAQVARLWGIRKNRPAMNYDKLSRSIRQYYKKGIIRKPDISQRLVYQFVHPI
Procedure, shortened: as §1

ETV7 = biological target: T10, ETV7 (Homo sapiens, UniProt Q9Y603 1-341); details: protein: recombinant; tags: N-terminal GST; dsDNA, one strand shown
T10 sequence: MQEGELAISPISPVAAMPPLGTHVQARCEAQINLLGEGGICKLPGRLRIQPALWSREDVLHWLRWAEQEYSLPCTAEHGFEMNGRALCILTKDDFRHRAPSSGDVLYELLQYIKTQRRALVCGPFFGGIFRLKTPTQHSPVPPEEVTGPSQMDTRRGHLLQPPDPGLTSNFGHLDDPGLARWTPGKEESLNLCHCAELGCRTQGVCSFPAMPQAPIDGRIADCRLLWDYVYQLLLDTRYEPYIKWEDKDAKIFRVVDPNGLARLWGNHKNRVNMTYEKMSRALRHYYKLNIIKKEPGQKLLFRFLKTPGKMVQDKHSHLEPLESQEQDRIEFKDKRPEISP
Procedure, shortened: as §1

ELF5 = biological target: T11, ELF5 (Homo sapiens, UniProt Q9UKW6-2 1-255); details: protein: recombinant; tags: N-terminal GST; dsDNA, one strand shown
T11 sequence: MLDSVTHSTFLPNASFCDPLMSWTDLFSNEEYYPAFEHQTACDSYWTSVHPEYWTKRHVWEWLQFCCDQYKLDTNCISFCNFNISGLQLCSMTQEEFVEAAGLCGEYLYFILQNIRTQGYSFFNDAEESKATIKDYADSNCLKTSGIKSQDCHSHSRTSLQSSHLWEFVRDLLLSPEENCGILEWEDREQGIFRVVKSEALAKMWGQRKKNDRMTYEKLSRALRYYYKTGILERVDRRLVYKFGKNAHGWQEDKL
Procedure, shortened: as §1

ETV3 = biological target: T12, ETV3 (Homo sapiens, UniProt P41162-2 1-143); details: protein: recombinant; tags: N-terminal GST; dsDNA, one strand shown
T12 sequence: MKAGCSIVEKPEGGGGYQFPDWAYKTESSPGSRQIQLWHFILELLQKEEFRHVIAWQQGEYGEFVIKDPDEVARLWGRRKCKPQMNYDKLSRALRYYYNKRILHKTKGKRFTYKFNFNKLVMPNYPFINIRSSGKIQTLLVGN
Procedure, shortened: as §1

ETV6 = ETV6 (Homo sapiens, UniProt P41212 1-452); details: protein: recombinant; tags: N-terminal GST; dsDNA, one strand shown
Procedure, shortened: as §1

Sequence of ETV6 (P41212 whole entry): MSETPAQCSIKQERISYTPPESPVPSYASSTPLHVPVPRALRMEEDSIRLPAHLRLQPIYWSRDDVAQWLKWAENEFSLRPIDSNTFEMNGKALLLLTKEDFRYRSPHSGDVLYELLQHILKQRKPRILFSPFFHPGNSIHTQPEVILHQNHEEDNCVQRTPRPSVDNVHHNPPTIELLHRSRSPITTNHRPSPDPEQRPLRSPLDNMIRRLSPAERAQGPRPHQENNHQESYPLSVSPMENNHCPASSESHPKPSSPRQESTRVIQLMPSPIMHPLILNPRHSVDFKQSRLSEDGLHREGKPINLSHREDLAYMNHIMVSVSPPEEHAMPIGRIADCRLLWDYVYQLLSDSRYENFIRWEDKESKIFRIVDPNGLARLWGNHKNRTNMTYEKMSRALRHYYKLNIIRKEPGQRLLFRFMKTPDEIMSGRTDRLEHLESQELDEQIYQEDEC
Sequence of ETV5 (P41161 whole entry): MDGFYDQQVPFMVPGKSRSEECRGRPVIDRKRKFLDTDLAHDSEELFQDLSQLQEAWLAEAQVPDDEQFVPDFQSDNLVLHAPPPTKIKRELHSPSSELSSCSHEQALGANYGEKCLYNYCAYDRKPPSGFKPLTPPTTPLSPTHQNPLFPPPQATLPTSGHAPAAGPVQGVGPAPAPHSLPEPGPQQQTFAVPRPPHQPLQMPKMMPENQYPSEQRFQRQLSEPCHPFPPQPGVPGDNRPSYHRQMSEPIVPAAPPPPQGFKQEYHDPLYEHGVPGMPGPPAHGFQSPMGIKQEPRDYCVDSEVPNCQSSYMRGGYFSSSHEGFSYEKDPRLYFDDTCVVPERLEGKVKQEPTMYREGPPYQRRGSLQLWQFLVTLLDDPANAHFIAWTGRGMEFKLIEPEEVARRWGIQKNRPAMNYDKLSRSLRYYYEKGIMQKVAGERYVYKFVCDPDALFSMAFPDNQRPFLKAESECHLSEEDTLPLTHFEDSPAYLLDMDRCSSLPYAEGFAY
Sequence of ELF4 (Q99607 whole entry): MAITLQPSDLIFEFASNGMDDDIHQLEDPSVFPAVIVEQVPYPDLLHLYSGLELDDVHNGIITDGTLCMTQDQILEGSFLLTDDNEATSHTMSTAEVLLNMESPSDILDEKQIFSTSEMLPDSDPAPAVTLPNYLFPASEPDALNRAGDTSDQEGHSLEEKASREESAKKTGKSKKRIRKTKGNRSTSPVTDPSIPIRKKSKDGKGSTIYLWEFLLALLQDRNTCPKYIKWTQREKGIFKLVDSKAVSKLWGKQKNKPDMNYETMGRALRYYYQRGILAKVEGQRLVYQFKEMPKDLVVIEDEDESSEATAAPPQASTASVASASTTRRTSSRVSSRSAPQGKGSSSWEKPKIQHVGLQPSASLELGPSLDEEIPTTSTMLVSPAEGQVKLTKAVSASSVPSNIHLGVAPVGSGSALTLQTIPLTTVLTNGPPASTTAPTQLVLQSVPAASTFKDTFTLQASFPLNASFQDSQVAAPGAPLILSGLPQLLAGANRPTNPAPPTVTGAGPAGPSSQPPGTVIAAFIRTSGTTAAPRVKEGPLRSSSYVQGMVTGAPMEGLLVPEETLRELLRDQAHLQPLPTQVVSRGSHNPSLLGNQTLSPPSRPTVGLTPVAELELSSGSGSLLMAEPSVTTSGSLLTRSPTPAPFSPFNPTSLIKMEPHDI
Sequence of CRX (O43186 whole entry): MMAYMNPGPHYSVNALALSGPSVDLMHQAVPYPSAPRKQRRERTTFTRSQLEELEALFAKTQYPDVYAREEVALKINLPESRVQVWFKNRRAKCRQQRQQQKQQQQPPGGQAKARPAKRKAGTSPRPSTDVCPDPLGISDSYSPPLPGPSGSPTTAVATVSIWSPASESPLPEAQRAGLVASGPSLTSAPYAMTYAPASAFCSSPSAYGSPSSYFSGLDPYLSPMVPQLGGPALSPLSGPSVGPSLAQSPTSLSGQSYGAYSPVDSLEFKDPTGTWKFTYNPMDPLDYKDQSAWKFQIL
Sequence of ETV1 (P50549 whole entry): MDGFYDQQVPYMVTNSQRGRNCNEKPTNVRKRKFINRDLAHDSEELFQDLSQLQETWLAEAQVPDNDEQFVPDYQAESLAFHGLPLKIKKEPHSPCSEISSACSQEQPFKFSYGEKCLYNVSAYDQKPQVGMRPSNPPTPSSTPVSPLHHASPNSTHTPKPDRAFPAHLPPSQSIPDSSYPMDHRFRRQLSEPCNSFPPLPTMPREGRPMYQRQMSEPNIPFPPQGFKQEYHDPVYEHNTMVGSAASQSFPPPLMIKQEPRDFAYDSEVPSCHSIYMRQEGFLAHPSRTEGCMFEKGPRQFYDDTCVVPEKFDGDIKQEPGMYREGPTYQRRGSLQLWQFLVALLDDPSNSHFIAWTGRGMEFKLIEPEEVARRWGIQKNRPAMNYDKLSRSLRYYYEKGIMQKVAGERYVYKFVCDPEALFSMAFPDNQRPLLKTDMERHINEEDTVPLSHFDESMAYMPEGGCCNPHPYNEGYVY
Sequence of HSF1 (Q00613 whole entry): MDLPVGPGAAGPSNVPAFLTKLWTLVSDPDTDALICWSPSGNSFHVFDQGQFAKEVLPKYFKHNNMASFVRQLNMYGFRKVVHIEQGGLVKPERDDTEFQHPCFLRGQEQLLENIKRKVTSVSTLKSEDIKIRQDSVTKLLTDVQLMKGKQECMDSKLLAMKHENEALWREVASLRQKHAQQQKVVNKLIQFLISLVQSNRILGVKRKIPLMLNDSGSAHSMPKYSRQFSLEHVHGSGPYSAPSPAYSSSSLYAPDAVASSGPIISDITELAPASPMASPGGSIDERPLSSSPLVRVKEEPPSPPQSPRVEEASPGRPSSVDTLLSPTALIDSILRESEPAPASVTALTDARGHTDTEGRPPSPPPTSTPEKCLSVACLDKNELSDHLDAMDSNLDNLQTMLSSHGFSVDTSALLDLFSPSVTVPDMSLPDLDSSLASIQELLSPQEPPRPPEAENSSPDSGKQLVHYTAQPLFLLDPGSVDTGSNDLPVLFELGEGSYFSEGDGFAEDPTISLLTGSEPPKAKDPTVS

Sequence: AATTGG
- binding signal (FEV): 1.43 fold enrichment (6-mer frequency, TF over GST control)
- binding signal (ETV5): 1.4 fold enrichment (6-mer frequency, TF over GST control)
- binding signal (HSF1): 1.2 fold enrichment (6-mer frequency, TF over GST control)
- binding signal (SPIC): 1.26 fold enrichment (6-mer frequency, TF over GST control)
- binding signal (ELF4): 1.38 fold enrichment (6-mer frequency, TF over GST control)
- binding signal (ELK4): 1.16 fold enrichment (6-mer frequency, TF over GST control)
- binding signal (ETV2): 1.2 fold enrichment (6-mer frequency, TF over GST control)
- binding signal (ELF3): 1.35 fold enrichment (6-mer frequency, TF over GST control)
- binding signal (CRX): 1.23 fold enrichment (6-mer frequency, TF over GST control)
- binding signal (ETV1): 1.39 fold enrichment (6-mer frequency, TF over GST control)
- binding signal (ERF): 1.26 fold enrichment (6-mer frequency, TF over GST control)
- binding signal (ETV3L): 1.33 fold enrichment (6-mer frequency, TF over GST control)
- binding signal (ETS2): 1.33 fold enrichment (6-mer frequency, TF over GST control)
- binding signal (SPDEF): 1.31 fold enrichment (6-mer frequency, TF over GST control)
- binding signal (ETV7): 1.42 fold enrichment (6-mer frequency, TF over GST control)
- binding signal (ELF5): 1.35 fold enrichment (6-mer frequency, TF over GST control)
- binding signal (ETV3): 1.28 fold enrichment (6-mer frequency, TF over GST control)
- binding signal (ETV6): 1.44 fold enrichment (6-mer frequency, TF over GST control)
